Where a name gives a salt, the structure may show the parent alone.
Tests used:
Details in all cases: 20 µM
[1] = test system: Salmonella enterica typhimurium; assay: growth AUC normalised to DMSO control (fraction of control); higher = less growth inhibition, active = hit call of the paper
Method in brief: (§1)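 Pathogens passaged twice anaerobically were inoculated at a starting OD578 of 0.01 into pre-reduced mGAM plates with drug at 20 μM and 1% DMSO, sealed with breathable membranes. Haemophilus parainfluenzae medium was supplemented with hemin and NAD. OD578 was read hourly for 24 h, with three biological replicates. Growth-curve AUC was computed by the trapezoidal rule up to the exponential-to-stationary transition and normalised to DMSO controls on the same plate.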

[2] = test system: Shigella flexneri; assay: as above
Method in brief: as §1

[3] = test system: Vibrio cholerae; assay: as above
Method in brief: as §1

[4] = test system: Yersinia pseudotuberculosis; assay: as above
Method in brief: as §1

[5] = test system: P. vulgatus RND KO; assay: growth AUC normalised to DMSO control (median) (fraction of control); higher = less growth inhibition, active = hit call of the paper
Method in brief: (§2)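 Each strain went through two overnight passages under anaerobic conditions before growth in mGAM in 96-well plates, starting at OD578 0.01, with each compound from the approved-drug library at 20 μM and 1% DMSO. Inside an anaerobic incubator, OD578 was recorded every hour for 24 h. Growth curves were cut off at entry into stationary phase, and the area under the curve was calculated by the trapezoidal rule and normalised to vehicle wells on the same plate. Reported values are medians of three biological replicates.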

[6] = test system: P. vulgatus WT; assay: as above
Method in brief: as §2

[7] = test system: S. enterica typhimurium WT; assay: as above
Method in brief: as §2

[8] = test system: S. enterica typhimurium tolC KO; assay: as above
Method in brief: as §2

Measured: growth AUC normalised to DMSO control
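Wherever growth AUC normalised to DMSO control (median) is given: active when median AUC fell below 0.1.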

Clc1ccc(Nc2nnc(Cc3ccncc3)c3ccccc23)cc1 [Vatalanib]
inactive: [1] 1.01 | [2] 1.05 | [3] 1.01 | [4] 1.02 | [5] 0.98 | [6] 0.992 | [7] 1.01 | [8] 0.966

CN1CCCC(n2nc(Cc3ccc(Cl)cc3)c3ccccc3c2=O)CC1 (centres undefined) [Azelastine hydrochloride]
inactive: [1] 1.01 | [2] 0.989 | [3] 0.932 | [4] 0.969 | [5] 1.01 | [6] 1 | [7] 1 | [8] 0.935

Oc1c(I)cc(Cl)c2cccnc12 [Clioquinol]
active: [6] 0.0312
inactive: [1] 1.03 | [2] 0.996 | [3] 1.07 | [4] 1.01 | [5] 0.134 | [7] 1.01 | [8] 0.55

Cc1nc2ccccn2c(=O)c1CCN1CCC(C(=O)c2ccc(F)cc2)CC1 [Pirenperone]
inactive: [1] 1.02 | [2] 1.03 | [3] 1.01 | [4] 1 | [5] 1.03 | [6] 1.04 | [7] 1.01 | [8] 0.986

CN1C(C(=O)Nc2ccccn2)=C(O)c2ccccc2S1(=O)=O [Piroxicam]
inactive: [1] 0.973 | [2] 0.995 | [3] 0.892 | [4] 1.01 | [5] 1.01 | [6] 1.04 | [7] 1.01 | [8] 0.977

Clc1ccc(Cn2c(CN3CCCC3)nc3ccccc32)cc1 [Clemizole hydrochloride]
inactive: [1] 0.98 | [2] 0.988 | [3] 0.922 | [4] 0.986 | [5] 0.902 | [6] 0.857 | [7] 0.997 | [8] 0.949

Cc1onc(-c2c(Cl)cccc2Cl)c1C(=O)N[C@@H]1C(=O)N2[C@@H]1SC(C)(C)[C@@H]2C(=O)O [Dicloxacillin sodium salt hydrate]
active: [5] 0.081 | [6] 0.0487 | [8] 0.00514
inactive: [1] 0.997 | [2] 1.01 | [3] 1 | [4] 1.01 | [7] 1.01

CC[N+](C)(CC)CCC[n+]1c(-c2ccccc2)c2cc(N)ccc2c2ccc(N)cc21 [Propidium iodide]
inactive: [1] 0.998 | [2] 1.06 | [3] 1.08 | [4] 1.01 | [5] 1.05 | [6] 1.06 | [7] 1.01 | [8] 1

CC=C(C)C(=O)OC1C(OC(C)=O)C2(CO)C(O)CC3(C)C(=CCC4C5(C)CCC(OC6OC(C(=O)O)C(OC7OC(CO)C(O)C(O)C7O)C(O)C6OC6OC(CO)C(O)C(O)C6O)C(C)(CO)C5CCC43C)C2CC1(C)C (stereo not drawn) [Beta-Escin]
inactive: [1] 0.997 | [2] 1 | [3] 0.995 | [4] 0.999 | [5] 0.998 | [6] 0.981 | [7] 0.977 | [8] 1

O=C1O[C@H]([C@@H](O)CO)C(O)=C1O [Ascorbic acid]
inactive: [1] 1.02 | [2] 1.07 | [3] 1.02 | [4] 0.989 | [5] 1.05 | [6] 1.04 | [7] 1.01 | [8] 0.997

CCCOc1ccc(C(=O)OCCN(CC)CC)cc1N [Proparacaine hydrochloride]
inactive: [1] 1 | [2] 1.02 | [3] 1.08 | [4] 1 | [5] 1.03 | [6] 1.05 | [7] 1.01 | [8] 1.01

CCCCc1nc(Cl)c(CO)n1Cc1ccc(-c2ccccc2-c2nnn[nH]2)cc1 [Losartan]
inactive: [1] 1.03 | [2] 1.03 | [3] 1.04 | [4] 1.02 | [5] 0.974 | [6] 0.977 | [7] 1 | [8] 0.995

Cn1cnc2c1c(=O)[nH]c(=O)n2C [Theobromine]
inactive: [1] 1.03 | [2] 1.08 | [3] 1.04 | [4] 1.03 | [5] 1.02 | [6] 1.03 | [7] 1.01 | [8] 1.01

CCOc1ccc(Cc2nccc3cc(OCC)c(OCC)cc23)cc1OCC [Ethaverine hydrochloride]
inactive: [1] 1.01 | [2] 1.04 | [3] 1 | [4] 1.01 | [5] 1 | [6] 0.998 | [7] 1 | [8] 0.969

CC(Oc1ccccc1)C(=O)N[C@@H]1C(=O)N2[C@@H]1SC(C)(C)[C@@H]2C(=O)O (some centres undefined) [Phenethicillin potassium salt]
active: [4] 0.898 | [5] 0.0155 | [6] 0.00969 | [8] 0.00227
inactive: [1] 1.01 | [2] 1.02 | [3] 1 | [7] 1

NC(CO)C(=O)NNCc1ccc(O)c(O)c1O (centres undefined) [Benserazide hydrochloride]
inactive: [1] 1 | [2] 1 | [3] 1.01 | [4] 0.942 | [5] 0.969 | [6] 0.973 | [7] 0.982 | [8] 1

O=C(NCCO[N+](=O)[O-])c1cccnc1 [Nicorandil]
inactive: [1] 0.995 | [2] 0.99 | [3] 0.991 | [4] 0.999 | [5] 0.986 | [6] 0.996 | [7] 1.01 | [8] 1.01

Fc1ccc(C(c2ccc(F)cc2)N2CCN(C/C=C/c3ccccc3)CC2)cc1 [Flunarizine dihydrochloride]
inactive: [1] 1.04 | [2] 1.04 | [3] 1.01 | [4] 1.02 | [5] 1.01 | [6] 1.03 | [7] 1.02 | [8] 0.987

OCCOCCN1CCN(C(c2ccccc2)c2ccc(Cl)cc2)CC1 (centres undefined) [Hydroxyzine dihydrochloride]
inactive: [1] 0.992 | [3] 0.975 | [4] 0.865 | [5] 0.989 | [6] 1 | [7] 1 | [8] 0.978
active: [2] 0.875

CC(=O)c1ccc2c(c1)N(CCCN(C)C)c1ccccc1S2 [Acetopromazine maleate salt]
inactive: [1] 1 | [2] 1 | [3] 0.888 | [4] 0.949 | [5] 0.984 | [6] 0.963 | [7] 1 | [8] 0.969

O=C1CC2(CCCC2)CC(=O)N1CCCCN1CCN(c2ncccn2)CC1 [Buspirone hydrochloride]
inactive: [1] 1.01 | [2] 1.08 | [3] 1.04 | [4] 1 | [5] 1.12 | [6] 1.11 | [7] 0.986 | [8] 0.979

NC12CC3CC(CC(C3)C1)C2 [Adamantamine fumarate]
inactive: [1] 1.02 | [2] 1.06 | [3] 1.03 | [4] 1 | [5] 1.04 | [6] 1.08 | [7] 0.996 | [8] 0.996

C[C@@H]1CCC[C@H](C)N1NC(=O)c1ccc(Cl)c(S(N)(=O)=O)c1 [Clopamide]
inactive: [1] 0.976 | [2] 0.97 | [3] 0.982 | [4] 0.992 | [5] 1 | [6] 0.981 | [7] 1.01 | [8] 0.988

Cc1cnc(NC(=O)C2=C(O)c3ccccc3S(=O)(=O)N2C)s1 [Meloxicam]
active: [3] 0.837
inactive: [1] 1.01 | [2] 0.953 | [4] 1 | [5] 0.982 | [6] 0.991 | [7] 0.994 | [8] 0.947

C[N+]1(C)CCC(=C(c2ccccc2)c2ccccc2)CC1 [Diphemanil methylsulfate]
inactive: [1] 0.987 | [2] 1.01 | [3] 1.02 | [4] 1.02 | [5] 1.03 | [6] 1.02 | [7] 0.991 | [8] 1

CC(=O)OCC1=C(C(=O)O)N2C(=O)[C@@H](NC(=O)Cc3cccs3)[C@H]2SC1 [Cephalothin sodium salt]
active: [1] 0.00459 | [2] 0.025 | [3] 0.0489 | [4] 0.0158 | [5] 0.00752 | [6] 0.0068 | [7] 0.00336 | [8] 0.00338

CC(C)NCC(O)c1ccc(O)c(O)c1 (single isomer, unassigned; (-)) [(-) Isoproterenol hydrochloride]
inactive: [1] 1.01 | [2] 1.03 | [3] 1.05 | [4] 1.02 | [5] 0.979 | [6] 0.967 | [7] 1 | [8] 0.992

N=C(N)NCCN1CCCCCCC1 [Guanethidine sulfate]
inactive: [1] 1.01 | [2] 0.988 | [3] 1.04 | [4] 1.03 | [5] 1.02 | [6] 1.01 | [7] 1.01 | [8] 1.01

— the supplement of paper PMC12350171
